# Experimental data reported in PubChem BioAssay AID686979 (National Center for Advancing Translational Sciences (NCATS), 2013).
# About 50,000 (12%) of roughly 420,000 compounds were called active. A call without a number means that no potency is given here. Not shown: some 26% with an inconclusive outcome. For the sample, actives were picked, then their nearest neighbours and some compounds at random. Values without a mark were called inactive. Calls follow the shape of the dose curve; as a rule, active = well fitted inhibition curve with a large enough effect; inconclusive = small, poorly fitted or top-dose-only effect; inactive = flat fitted curve, though single readings scatter.
# Assay: qHTS for Inhibitors of human tyrosyl-DNA phosphodiesterase 1 (TDP1): qHTS in cells in presence of CPT; also: nearly all actives have a fitted effect of over 55% in size
# Conditions: chicken DT40 Tdp1-/-;hTDP1 cells + 20 nM CPT, ATP luminescence, 48 h; series mostly up to 46.2 µM
# In short: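 Chicken DT40 Tdp1-/- cells stably complemented with human TDP1 were seeded at 400 cells/well in medium containing 20 nM camptothecin, exposed to pin-transferred compounds, and grown at 37 °C for at least 48 hr. Viability was read as ATP luminescence.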
# Potency is read from the fitted curve at half-maximal effect.
Compound,Potency,"activity change, negative = growth inhibition"
CS(=O)(=O)Nc1ccccc1N=C(c1ccccc1)c1ccccc1,inactive,–
CCCNC(=O)CCC(=O)N1Cc2ccccc2Oc2ncccc21,inactive,–
OC1CSc2nc3ccccc3n2C1 (stereo unspecified),inactive,–
O=C1OC(C(=O)Nc2cccc(Br)c2)Cc2ccccc21 (stereo unspecified),inactive,–
COc1ccc(-c2nn(CC(=O)NC3CCCC3)c3c2cnc2ccc(F)cc23)cc1,inactive,–
COc1ccc(-c2cc3ccc(OCc4nn[nH]n4)cc3oc2=O)cc1,inactive,–
CN(C)C(=O)c1ccc(NC(=O)COC(=O)c2cc3c(s2)CCCCC3)cc1,inactive,–
O=c1[nH]n2c(=O)c3c([nH]c2c1N=Nc1ccccc1)CCC3,inactive,–
Brc1ccccc1C1N=C(c2ccccc2)NO1 (stereo unspecified),inactive,–
CC(CNC(=O)c1ccc(N)cc1)NC(=O)c1ccc(N)cc1 (stereo unspecified),inactive,–
COc1ccc(C(=O)COC(=O)CCCC(=O)Nc2cc(C(F)(F)F)ccc2Cl)cc1,inactive,–
COc1cc(CN2CCCN(C)CC2)c([N+](=O)[O-])cc1OC,inactive,–
O=C(c1ccc(Cn2cc([N+](=O)[O-])cn2)o1)N1CCCC1,inactive,–
Cn1cc(CCC(=O)NC2CC2)c2ccccc21,inactive,–
CCNC(=O)C1CCCN(C(=O)c2ccc(OC)cc2OC)CC1 (stereo unspecified),inactive,–
CCc1nc2sc3c(Cl)ncnc3c2c2c1CCCC2,inactive,–
COc1ccc2cc(-c3nc(Cl)c4c5c(sc4n3)CC(C)CC5)c(=O)oc2c1 (stereo unspecified),inactive,–
O=Nc1c(O)cc(O)c2ccccc12,inactive,–
O=C1CCNCCN1[C@H](CO)Cc1ccccc1,inactive,–
COc1ccc(CCN2C(=O)CC(N3CCC(C(N)=O)CC3)C2=O)cc1OC (stereo unspecified),25.9 µM (active),–
Cc1ccc(NS(=O)(=O)c2ccc(C(=O)NCCCN3CCOCC3)cc2)cc1,inactive,–
CN(C)C(=O)Cn1c(=O)n(S(=O)(=O)c2ccccc2)c2ccccc21,inactive,–
CCN1C(=NCC(C)C)N[C@@H](CCc2ccccc2)[C@H](C(=O)NCC(C)C)[C@H]1C,13 µM (active),–
O=C(CCS(=O)(=O)c1cc(Br)cc2c1N(C(=O)C1CC1)CC2)Nc1ccc(C(F)(F)F)cc1,inactive,–

Compound,Potency,"activity change, negative = growth inhibition"
Cc1ccc(S(=O)(=O)N2CCN(C)CC2)cc1C(=O)NC1CCCCC1,inactive,–
CN(Cc1ccccc1)C(=O)COC(=O)/C=C/c1ccc2c(c1)OCO2,inactive,–
COc1cc(NC(=O)CCn2nc(C)cc2C)cc(OC)c1OC,inactive,–
Cn1c(=O)sc2cc(NS(=O)(=O)c3ccc(C(C)(C)C)cc3)ccc21,inactive,–
CCn1c(Cc2ccccc2)nnc1SCc1nc2ccccc2c(=O)[nH]1,inactive,–
Brc1ccc(-c2noc(-c3ccccc3)n2)o1,inactive,–
CC(=O)Nc1ccc(S(=O)(=O)N2CCN(S(=O)(=O)c3cccs3)CC2)cc1,inactive,–
CC1(C)CC(=O)C(C=NCCN2CCN(C(=S)Nc3cccc(Cl)c3)CC2)=C(O)C1,inactive,–
Nc1ccc(-n2nncc2-c2ccco2)cc1,inactive,–
CCN(Cc1ccccc1)C(=O)c1cn(-c2cccc(OC)c2)c(=O)c2ccccc12,18.4 µM (active),–
CCc1nn(CCCC(=O)NC(C)c2ccccc2)c(=O)c2cc3occc3n12 (stereo unspecified),inactive,–
N#Cc1c(-c2ccccc2)nc(SCc2ccc([N+](=O)[O-])cc2)[nH]c1=O,inactive,–
Oc1ccc(-c2[nH]ncc2-c2nc3ccccc3s2)c(O)c1,inactive,–
COc1ccc(-c2cc(C(F)(F)F)nc(NCc3cccnc3)n2)cc1,inactive,–
COC(=O)C[C@H]1C[C@@H]2c3cc(NC(=O)Nc4ccccc4)ccc3O[C@@H]2[C@@H](CO)O1,inactive,–
Cc1ccc(CNC(=O)[C@@H](NC(=O)Cc2ccccc2)C(C)C)cc1,inactive,–
COc1ccc(/C=N/N=C2/C(=O)Nc3ccccc32)cc1O,inactive,–
Cc1ccc(N2C(=O)CC(Sc3ncn[nH]3)C2=O)cc1 (stereo unspecified),5.17 µM (active),–
N#Cc1nc(/C=C/c2ccc(F)cc2)oc1NCc1ccc(F)cc1,inactive,–
Cc1ccc(-c2cc(C(=O)Oc3ccccc3Cl)no2)cc1C,inactive,–
CS(=O)(=O)n1nc(-c2ccccc2)nc1NCc1ccco1,inactive,–
CC1=CC(=NNS(=O)(=O)c2ccc([N+](=O)[O-])cc2)CC(C)(C)C1,inactive,–
Cc1cccc(NC(=O)CSCC(=O)Nc2nnc(C3CC3)s2)c1,inactive,–
COc1ccc(S(=O)(=O)NCC2CCCN(C(=O)c3occc3C)C2)cc1 (stereo unspecified),inactive,–

Compound,Potency,"activity change, negative = growth inhibition"
C=CC[n+]1c(-c2ccc(C)cc2)csc1NNC(=O)Nc1ccccc1,10.3 µM (active),–
CC(C)CCNC(=O)c1cccnc1Sc1ccccc1,inactive,–
Cc1cc(C(=O)COc2ccccc2[N+](=O)[O-])c(C)n1-c1cccc(S(=O)(=O)N2CCOCC2)c1,16.4 µM (active),–
CCC(C)N(c1ccc(/C=C/c2ccnc3ccccc23)cc1)C(C)CC (stereo unspecified),7.08 µM (active),–
CCN(CC)c1ccc(NC(=O)CN2CCN(c3ccccn3)CC2)cc1,inactive,–
Nc1nc(-c2ccccc2)cc(-c2ccccc2)n1,16.4 µM (active),–
CSc1ncnc2c1ncn2CCCNCc1ccco1,inactive,–
CC1CCN(CCCNC(=O)CN2C(=O)CSc3ccc(S(=O)(=O)N4CCCCC4)cc32)CC1,inactive,–
CCN1C(=O)[C@H]2[C@@H](c3ccccc3)N[C@]3(CCCN(Cc4ccc(C)cc4)C3=O)[C@H]2C1=O,inactive,–
O=C(NCc1cc(F)cc(C(F)(F)F)c1)C1CCC(=O)N(C2CCCC2)C1 (stereo unspecified),inactive,–
CCN(/N=C/c1ccccc1)c1cc(=O)n(C)c(=O)[nH]1,inactive,–
Cc1ccc(S(=O)(=O)N/N=C(\c2ccccc2)C2CC2)cc1,inactive,–
Cc1cc(C)cc(C(=O)NC(CC(N)=O)c2ccc(N3CCC(N4CCCCC4)CC3)c([N+](=O)[O-])c2)c1 (stereo unspecified),inactive,–
CC(C)Oc1ccc(Cc2n[nH]c(=S)n2Cc2ccccc2)cc1Cl,inactive,–
C#Cc1ccc([C@@H]2C=C(C(=O)O)O[C@H](OCCCCO)C2)cc1,inactive,–
CC(C)(C)N(CC#CCC(O)(c1ccccc1)C1CCCC1)CCO (stereo unspecified),inactive,–
N=c1c2c(-c3ccccc3)c(-c3ccccc3)n(Cc3ccccc3)c2ncn1CCCO,10.3 µM (active),–
CCc1ccc(-c2nn(-c3ccccc3)cc2CSC(=N)N)cc1,16.4 µM (active),–
CCOC(=O)c1sc(C)c2c1NC(C)(c1cccc3ccccc13)NC2=O (stereo unspecified),25.9 µM (active),–
CCNC(=O)N1c2ccccc2Sc2ccccc21,inactive,–
CCC1CN(CCNC(=O)c2cccnc2C)Cc2cc(OC)ccc2O1 (stereo unspecified),–,21.1% [at 9.04 µM]
Cc1c(C(=O)N2CCCC2)c(S(=O)(=O)NCC(C)c2ccccc2)c(C)n1C (stereo unspecified),inactive,–
O=C(COc1ccccc1Cl)Nn1cnnc1,inactive,–
COc1ccc(C2=NOC(C(=O)NCc3ccco3)C2)cc1OC (stereo unspecified),2.59 µM (active),–

Compound,Potency,"activity change, negative = growth inhibition"
Cc1c(C(=O)Nc2cccc(Cl)c2)cn2c(nc3ccccc32)c1C#N,16.4 µM (active),–
CCCCC12CN3CC(C)(CN(C1)C3c1ccc(O)c(OC)c1)C2=O (stereo unspecified),inactive,–
Cc1cccc(NC(=O)Cc2ccc(Br)cc2)n1,inactive,–
C/C(=C/C(=O)N1CCN(C)CC1)C(=O)O,inactive,–
CC(C)(C)NC(=O)NCc1ccco1,inactive,–
Cc1c(C(=O)NCC2CCCN(C)C2)cnn1-c1nccc(-c2ccco2)n1 (stereo unspecified),inactive,–
COC(=O)c1ccc(CSc2nnc(NC(C)C)s2)cc1,inactive,–
O=C1Nc2ccc(Br)cc2/C1=N/N=C/C1=C(N2CCOCC2)C(=C\c2ccccc2)/CC1,16.4 µM (active),–
CC(=O)Nc1ccc(Nc2c3ccccc3nc3ccccc23)cc1,0.326 µM (active),–
COc1cccc(-c2nc(Nc3ccncc3)c3ccccc3n2)c1,8.2 µM (active),–
O=C(C1CC1)N1CCc2cc(Br)cc(S(=O)(=O)N3CCN(c4ccccc4F)CC3)c21,inactive,–
COc1ccc(CNC(=O)C[C@H]2C[C@H](C(=O)N3CCOCC3)[C@@]3(CCC4CCCC4)c4[nH]c5ccc(Cl)cc5c4CCN3C2=O)cc1OC,16.4 µM (active),–
NC(=O)N/N=C\c1cccs1,inactive,–
CCOC(=O)C1CCCN(C(=O)c2ccc(N(C)C)cc2)CC1 (stereo unspecified),inactive,–
Cc1ccc2nc(N3CCN(C(=O)c4ccco4)CC3)sc2c1,inactive,–
O=C(/C=C/c1ccc(F)cc1)NCCNC(=O)/C=C/c1ccc(F)cc1,inactive,–
Cc1ccc(C)c(S(=O)(=O)N2CCCOC2CNC(=O)C(=O)NC2CCCCC2)c1 (stereo unspecified),inactive,–
C[C@H](CO)N1C[C@H](C)[C@@H](CN(C)C(=O)c2cnccn2)Oc2ncc(Br)cc2C1=O,inactive,–
Cc1c(/C=N\NC(=O)c2cc3ccccc3o2)c2ccccc2n1C,3.66 µM (active),–
CCOc1ccc(CNCCSc2nnnn2C)cc1,inactive,–
CC(C)(C)C(=O)CSc1ccc(S(=O)(=O)N2CCCC2)cn1,inactive,–
CCN(CC)CCCNC(=O)c1cn(C)c2ccc(S(=O)(=O)N(C)C3CCCCC3)cc2c1=O,inactive,–
COc1ccc(NC(=O)CC(NC(C)c2ccccc2)C(=O)O)cc1 (stereo unspecified),inactive,–
COc1ccc(NC(=O)CNc2cc(S(=O)(=O)N3CCOCC3)ccc2N2CCOCC2)c(OC)c1,inactive,–
